Compound activity as filed in PubChem BioAssay.
Hits are enriched below; roughly 2.4% of the tested compounds scored in any of these assays.
D2 PAM-1: human D2 receptor positive allosteric modulation. potentiation, % (no concentration beside the values). AID 624464. DiscoveRx D2 beta-arrestin cells, luminescence, 90 min; 100% = 57 uM dopamine signal. 360,000 tested, 0.23% active. P14416; in the data active = potentiation above about 50%; inconclusive = mostly about 30% to 49%
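PathHunter D2 cells, attached overnight at 37 deg C, received compound in DMSO plus dopamine at EC20 (50 nM final) for 90 min at 37 deg C. Beta-arrestin recruitment was read as luminescence after 1 h with detection reagent at ambient temperature.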
D2 antag: antagonizes the human D2 dopamine receptor | AID 485344 | 340,000 tested, 2% active | HEK293 TREx D2 cells, calcium flux, dopamine EC80 | inhibition, % at 10 µM | P14416; in the data active = inhibition above about 30%; inactive = below that, where a call was filed; note: 0% is about no effect
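HEK293 T-REx D2 cells, tet-induced, calcium dye no-wash. Cpd pintool add, 180 s kinetic, then EC80 DA, 180 s kinetic. Ca flux read.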
D2 ag-1: agonists of human D2 dopamine receptor | P14416 | HEK293 T-REx D2 cells, calcium flux agonist mode | activation, % at 2 µM | 340,000 tested, 0.53% active | AID 485358;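 active = activation over 3 SD above normal in the single-dose calcium agonist read, cut at about 30% in these data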; note: 0% is about no effect
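Calcium-flux readout, 1 cycle/sec over 180 s following compound pin transfer, in inducible HEK293 Trex D2 cells (force-coupled); dopamine controls included. Positive calcium responses during this window marked compounds as potential agonists.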
D2 PAM-2: positively modulates the human D2 dopamine receptor allosterically | P14416 | HEK293 T-REx D2, calcium flux, EC20 dopamine potentiation | potentiation, % at 10 µM | 340,000 tested, 0.34% active | AID 485347;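 active = potentiation over 3 SD above the plate norm, cut at about 30% in these data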; note: 0% is about no effect
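Cells plated with tetracycline inducer and held overnight at 30 C; calcium dye loaded 30–90 min at room temperature; baseline taken, compound added and read 180 s; EC20 dopamine then added and read 180 s.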
D2 ag-2: human D2 receptor agonism in beta-arrestin assay; P14416; DiscoveRx PathHunter D2 beta-arrestin, luminescence, 90 min; 100% = 57 uM dopamine signal; activation, % (concentration not given with the values); 360,000 tested, 0.084% active; AID 624465; in the data active = activation above about 40%; inconclusive = between about 15% and that limit
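DiscoveRx PathHunter D2 beta-arrestin cells (2,100/well) attached overnight, then compound-stimulated 90 min at 37 C in HBSS/10 mM HEPES/0.1% Tween-20 buffer; beta-galactosidase complementation read by luminescence after 1 h at ambient temperature. Dopamine 57 uM final (EC100) as control.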
D3 ag: activates human D3 dopamine receptor beta-arrestin recruitment | shares compounds with D2 ag-1 | DiscoveRx D3 beta-arrestin cells, luminescence, 90 min | Potency, µM (top dose mostly 76.9 µM), for the others: at the highest dose activation, hits mostly activators | 2,300 tested, 4% active;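 note: potency is the fitted concentration of half-maximal effect; 100% = dopamine control response; nearly all actives have a fitted effect of over 70% in size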
Target sequence (P35462 whole entry, looked up): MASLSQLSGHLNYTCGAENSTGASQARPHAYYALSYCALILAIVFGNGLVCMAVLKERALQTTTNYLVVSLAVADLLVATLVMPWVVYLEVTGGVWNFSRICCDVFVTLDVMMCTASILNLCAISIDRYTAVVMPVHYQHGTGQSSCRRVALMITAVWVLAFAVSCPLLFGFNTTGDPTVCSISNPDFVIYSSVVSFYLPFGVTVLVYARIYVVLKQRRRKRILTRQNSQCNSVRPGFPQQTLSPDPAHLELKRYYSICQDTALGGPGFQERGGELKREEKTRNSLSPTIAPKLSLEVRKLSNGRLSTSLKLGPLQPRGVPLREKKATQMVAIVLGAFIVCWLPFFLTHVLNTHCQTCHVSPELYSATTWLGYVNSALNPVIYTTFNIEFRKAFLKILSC
D2 ag-3: activates human D2 dopamine receptor in D3 counterscreen | DiscoveRx PathHunter D2 beta-arrestin, luminescence, 90 min; response scale: percent relative to full dopamine signal | Potency, µM (titrated, usually from 76.9 µM), for the others: at the top dose activation, actives largely listed as activators | shares compounds with D2 ag-1 | 2,300 tested, 5.9% active | AID 720507; note: potency is the fitted concentration of half-maximal effect; % of control where 0% means no effect; nearly all actives have a fitted effect of over 70% in size
* hit, by the source's call; ? = inconclusive; . = not tested or not shown. Unless noted, calls come from the whole dose curve; as a rule, active = well fitted activation curve with a large enough effect; inconclusive = small, poorly fitted or top-dose-only effect; inactive = flat fitted curve, though single readings scatter.

SMILES	D2 PAM-1	D2 antag	D2 ag-1	D2 PAM-2	D2 ag-2	D3 ag	D2 ag-3
CCOC(=O)C(NCCCCl)c1ccccc1 (stereo not given)	-5	22	35*	-3	-1	-6%	-4%
CCOc1ccc(-c2nc(CSCC(=O)NC3CCN(Cc4ccccc4)CC3)c(C)o2)cc1	-27	.	.	.	-2	.	.
COc1cccc(C(=O)/C=C/Nc2ccc(S(=O)(=O)Nc3cc(OC)nc(OC)n3)cc2)c1	-5	-20	0	-5	-2	.	.
CCOc1cccc(C2c3[nH]c4ccccc4c3CCN2C(=O)Cc2cccc(OCC)c2OCC)c1 (stereo not given)	.	.	0	18	.	.	.
O=C(c1ccc2c(c1)OCCO2)N(Cc1cccnc1)c1nc2c(F)cccc2s1	.	.	1	10	.	.	.
Cc1cc(C)c(NC(=O)c2sc3nc4c(cc3c2N)C(=O)CC(C)(C)C4)c(C)c1	-7	5	44*	-10	1	-5%	1%
COC(=O)c1sccc1NC(=O)Nc1ccc(C)c(C)c1	0	-3	0	-4	-6	.	.
CCOC(=O)c1c(C)[nH]c(C)c1S(=O)(=O)N1CCCC(C(=O)N2CCN(c3cccc(Cl)c3)CC2)C1 (stereo not given)	.	.	1	-13	.	.	.
CCc1ccc(CN2CCN(C(=O)c3ccco3)CC2)cc1	?	83*	80*	-18	78*	5.6µM*	14µM*
O=C(CSc1ccc2c(c1)OCCO2)Nc1cccnc1Cl	-2	-9	0	9	-7	.	.
COc1ccc(-n2c(N)cc(=O)nc2SCC(=O)N2CCN(c3ccccc3)CC2)cc1	-3	1	21	-8	-1	-12%	-4%
COc1ccc(N(Cc2cccs2)C(=O)c2ccc(Br)o2)cc1	.	.	-2	-10	.	.	.
O=C(c1ccccc1)N1CCN(Cc2ccccc2)CC1	-28	21	3	-11	1	-23%	?
CCCCOc1ccc(-c2nnn(CC(=O)c3c[nH]c4ccccc34)n2)cc1	11	10	56*	-3	4	3%	-3%
CN(C)S(=O)(=O)c1ccc(Cl)c(NC(=O)CN2CCN(c3ccccn3)CC2)c1	3	27	69*	-25	?	?	32µM*
Cc1ccccc1N1CC(c2nc3ccccc3n2Cc2ccc(Br)cc2)CC1=O (stereo not given)	.	.	6	0	.	.	.
C=CCN(CC=C)CCOc1cc(C)ccc1[N+](=O)[O-]	-3	-8	21	-28	-3	7%	6%
COc1cccc(S(=O)(=O)NC2CCN(C#N)C2)c1 (stereo not given)	.	1	0	5	.	-6%	-2%
O/C(=C\c1nc2ccccc2[nH]1)c1cccs1	-2	10	0	-5	-7	.	.
O=C1OC(N2CCN(c3ccccn3)CC2)c2ccccc21 (stereo not given)	-6	34*	55*	-23	9	3%	26%
O=C(CCN1CCN(c2ccccc2)CC1)N/N=C/c1ccccc1OC(F)F	9	88*	75*	-22	?	-5%	?
CCc1ccc(Nc2cc(C)nc3nc(Cc4ccc(Cl)cc4)nn23)cc1	.	.	1	-6	.	.	.
O=[N+]([O-])c1ccc(NC2CCN(Cc3ccccc3)CC2)c([N+](=O)[O-])c1	-4	17	0	-7	12	.	.
C=CCC1NCCc2c(Br)cccc21 (stereo not given)	-11	29	47*	-16	4	-15%	0%
O=C(NCCc1nc2ccccc2n1Cc1c(F)cccc1Cl)c1ccco1	.	.	-1	.	.	.	.
O=C(CN1CCCC1)NC(c1ccccc1)c1ccccc1	-13	-6	2	-6	-2	.	.
O=S(=O)(c1ccc(Br)cc1)N1CCCN(Cc2ccccc2F)CC1	-7	-20	41*	-22	-1	-8%	-2%
Cc1ccc(CNC(=O)CSc2ncc(S(=O)(=O)c3ccc(C)c(Cl)c3)c(=O)[nH]2)cc1	.	.	0	6	.	.	.
